DT40 TDP1 CPT – qHTS for Inhibitors of human tyrosyl-DNA phosphodiesterase 1 (TDP1): qHTS in cells in presence of CPT; chicken DT40 Tdp1-/-;hTDP1 cells + 20 nM CPT, ATP luminescence, 48 h; Potency, µM (series often up to 46.2 µM), for inactives: top-dose activity change, negative = growth inhibition, usual class: inhibitors; 12% of 420,000 active; AID 686979, 2013; also: potency is read from the fitted curve at half-maximal effect; % is scaled to controls: 0 for no effect and ±100 for the full control effect; nearly all actives have a fitted effect of over 55% in size
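Cell growth measured by CellTiter-Glo luminescence after a minimum 48 h, 37 C compound exposure with 20 nM CPT in Tdp1-knockout DT40 cells stably expressing hTDP1, seeded 400/well; qHTS titration format.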
TDP1 cell noCPT – qHTS for Inhibitors of human tyrosyl-DNA phosphodiesterase 1 (TDP1): qHTS in cells in absence of CPT. DT40 Tdp1-/- hTDP1 cells, no CPT, ATP luminescence, 48 h. Potency, µM (highest dose often 46.2 µM), without a hit: at the top dose activity change, negative = growth inhibition, usual class: inhibitors. 15% of 420,000 active. AID 686978, 2013; also: potency is read from the fitted curve at half-maximal effect; % is scaled to controls: 0 for no effect and ±100 for the full control effect; nearly all actives have a fitted effect of over 55% in size
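Camptothecin absent (DMSO only). Human TDP1-complemented DT40 knockout cells, 400 cells/well, 37 °C for minimum 48 hr; ATP measured via CellTiter-Glo, 30 min dark incubation, luminescence.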
IL1B secr inh – qHTS for Inhibitors of Inflammasome Signaling: IL-1-beta AlphaLISA Primary Screen; AID 743279, 2014; activity change, % at 57.5 µM; THP-1 LPS/ATP IL-1B secretion, AlphaLISA, 16 h; hits give low values; 4.7% of 360,000 active; in the data active = activity change below about -50%; inconclusive = mostly about -30% to -49%; also: % is scaled to controls: 0 for no effect and ±100 for the full control effect
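Secreted IL-1B measured by AlphaLISA bead assay after 16 h compound exposure of THP-1 cells; compounds (final up to 57.5 uM) added 1 h before LPS (250 ng/mL) and ATP (1.25 mM) stimulation; lower signal means less secretion.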
HepG2 tox – qHTS for Inhibitors of TGF-b: Cytotox Counterscreen; HepG2 CAGA-GFP viability, ATP luminescence, 18 h; Potency, µM (doses to about 46.1 µM), for the others: at the highest dose activity change, negative = cytotoxicity, most hits filed as cytotoxic; 0.76% of 410,000 active; AID 588856, 2011; also: potency is read from the fitted curve at half-maximal effect
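HepG2 CAGA-GFP cells (1000/well, DMEM with 1% FBS) received compound, then TGF-beta at 500 pg/mL final, and were incubated 18 hours at 37 degrees C. Viability was read by CellTiter-Glo luminescence. Media-only wells were set as complete cell-killing and DMSO as no toxicity.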
TGFb inhibitor – qHTS for Inhibitors of TGF-b. HepG2 CAGA-GFP TGF-b/SMAD3 reporter, GFP fluorescence, 18 h; TGF-beta stimulated, 500 pg/mL final. 1.2% of 410,000 active. Potency, µM (top dose mostly 46.1 µM), for inactives: at the top dose activity, negative = inhibition, usual class: inhibitors. AID 588855, 2011; also: potency is read from the fitted curve at half-maximal effect; % is scaled to controls: 0 for no effect and ±100 for the full control effect; nearly all actives have a fitted effect of over 65% in size
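HEPG2 CAGA-GFP, 1000 cells/well; 2 h settle, 37 C; cpd via pin tool; TGF-b 500 pg/mL final; 18 h, 37 C; GFP imaging ex488/em500-530; %Activity normalised to -TGF-b and +DMSO controls; CRC fit, curve class.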
TDP1 inh – qHTS Assay for Inhibitors of Tyrosyl-DNA Phosphodiesterase (TDP1); 0.28% of 350,000 active; recombinant TDP1, AlphaScreen DNA substrate cleavage; Potency, µM (top dose mostly 130 µM), for inactives: top-dose activity change, negative = inhibition, most hits filed as inhibitors; Tyrosyl-DNA phosphodiesterase 1 (Homo sapiens), Q9NUW8; AID 485290, 2010; also: potency is read from the fitted curve at half-maximal effect; % is scaled to controls: 0 for no effect and ±100 for the full control effect; nearly all actives have a fitted effect of over 40% in size
Target sequence (Q9NUW8 whole entry, looked up): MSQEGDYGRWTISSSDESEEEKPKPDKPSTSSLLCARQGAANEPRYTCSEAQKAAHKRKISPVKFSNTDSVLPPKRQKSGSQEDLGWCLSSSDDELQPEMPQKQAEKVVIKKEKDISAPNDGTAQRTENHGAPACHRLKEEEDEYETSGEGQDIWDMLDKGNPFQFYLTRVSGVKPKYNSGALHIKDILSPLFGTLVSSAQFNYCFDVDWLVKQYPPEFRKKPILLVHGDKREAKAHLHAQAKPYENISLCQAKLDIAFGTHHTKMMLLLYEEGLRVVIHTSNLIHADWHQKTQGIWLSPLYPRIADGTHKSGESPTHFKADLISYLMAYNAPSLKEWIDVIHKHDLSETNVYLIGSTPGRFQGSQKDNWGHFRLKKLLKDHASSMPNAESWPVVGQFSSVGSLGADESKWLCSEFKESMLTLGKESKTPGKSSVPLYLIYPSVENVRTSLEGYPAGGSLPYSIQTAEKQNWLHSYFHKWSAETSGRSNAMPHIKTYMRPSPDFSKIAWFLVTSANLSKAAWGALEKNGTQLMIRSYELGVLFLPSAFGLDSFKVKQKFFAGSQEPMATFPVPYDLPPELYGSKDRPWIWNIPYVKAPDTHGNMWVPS
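Signal: AlphaScreen proximity between streptavidin donor and anti-FITC acceptor beads on intact substrate. Reaction: Tdp1 1 nM, substrate 15 nM final, 5 min RT after 15 min compound preincubation.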
Starred values were filed as active, the others as inactive; u = inconclusive; x = no result shown; [ ] = remark or other dose. Rows were chosen to be rich in hits. Some 19% of all compounds tested hit in one or more screens of this group. Unless noted, calls follow the shape of the dose curve; as a rule, active = well fitted curve in the direction sought with a large enough effect; inconclusive = small, poorly fitted or top-dose-only effect, or another doubt; inactive = no such curve, though single readings can be large; an effect the other way counts as inactive or inconclusive.

SMILES	DT40 TDP1 CPT	TDP1 cell noCPT	IL1B secr inh	HepG2 tox	TGFb inhibitor	TDP1 inh
COc1cccc(NC(=O)C2CCCN(c3nnc(-n4c(C)ccc4C)s3)C2)c1 (configuration not stated)	18µM*	13µM*	x	-13%	x	3%
CC(/C=C/C(=O)NO)=C\[C@@H](C)C(=O)c1ccc(N(C)C)cc1	x	x	x	x	x	10%
CCn1cc(Cl)c(C(=O)N2N=C(c3ccc4ccccc4c3)CC2c2ccccc2O)n1 (configuration not stated)	u	15µM*	u	-45%	7.1µM*	0%
Cc1cc(C)cc(-n2ccnc2SCC(=O)Nc2ccc3c(c2)OCO3)c1	u	21µM*	x	-17%	-7%	9%
Cc1ccccc1S(=O)(=O)Nc1nc2ccccc2nc1Cl	-19%	-20%	0	1%	26%	-3%
N#CC(c1ccccn1)c1ncc(C(F)(F)F)cc1Cl (configuration not stated)	8%	-6%	-11	4%	15%	0%
COc1cccc(C(=O)Nc2ccccc2OCc2cc(=O)n3ccccc3n2)c1	-22%	u	x	-24%	-5%	5%
O=C(NC(c1ccc(Cl)cc1)c1cccnc1)C1CCN(CCOc2ccc(Cl)cc2Cl)CC1 (configuration not stated)	u	u	0	-87%	u	x
COc1ccc(-c2onc(C)c2C)cc1S(=O)(=O)NCc1ccco1	u	u	x	9%	-18%	3%
COc1ccc(-c2oc(=O)c3cc(OC)c(OC)cc3c2/C=C/c2ccc(OC(C)=O)cc2)cc1	21µM*	9.2µM*	-25	-3%	u	1%
COc1cc(C(=O)N2CCC(c3nc4ccccc4s3)CC2)cc(OC)c1OC	u	21µM*	x	-1%	-30%	4%
O=C(N/N=C/c1c(O)ccc2ccccc12)c1cccnc1	1.2µM*	1µM*	195	2%	5%	x
COc1ccc(/C=C(\C#N)C(=O)NC(C)c2ccccc2)cc1O (configuration not stated)	-25%	u	-87*	-23%	0%	5%
CCOC(=O)c1cc(S(=O)(=O)NCc2ccccc2)[nH]n1	-9%	-6%	x	-10%	-7%	-1%
CCOc1ccc(CNC(=S)N/N=C/c2cccnc2)cc1	u	-2%	0	1%	-16%	3%
O=C(Cn1cc(SCc2ccc(C(F)(F)F)cc2)c2ccccc21)N1CCCCC1	u	23µM*	x	-26%	u	5%
COc1ccc(S(=O)(=O)N2CCC(c3nnnn3-c3ccccc3)CC2)cc1OC	u	u	x	-17%	-17%	5%
CCOC(=O)c1[nH]c(C)c(CCC(=O)NCc2ccc(OCC)cc2)c1C	-10%	-27%	x	-1%	10%	8%
COC(=O)c1ccc(COC(=O)c2[nH]c(C)c(C(C)=O)c2C)o1	10µM*	2.9µM*	39	-13%	-18%	1%
CS(=O)(=O)Nc1ccc(C2=NN(C(=O)C3CCCCC3)C(c3cccs3)C2)cc1 (configuration not stated)	u	23µM*	-59*	-19%	-13%	3%
O=C(CN1C(=O)NC2(CCOc3ccccc32)C1=O)c1ccc(F)c(F)c1 (configuration not stated)	-8%	-30%	-4	2%	-8%	0%
COc1ccc(CCN2C(=O)N(c3ccc(F)cc3)C(=O)C2CC(=O)Nc2ccccc2)cc1OC (configuration not stated)	u	-24%	x	-25%	-14%	-1%
COc1cccc(OC)c1NC(=O)c1nc2c(nnn2Cc2ccccc2Cl)c(=O)[nH]1	-8%	-6%	20	-24%	-1%	-5%
CN(C)c1ccc(-c2nc(-n3ccnc3)c3ccccc3n2)cc1	13µM*	18µM*	x	x	x	x
COc1ccccc1C1CN(CCNC(=O)c2ccc3c(c2)OCCO3)Cc2ccccc2O1 (configuration not stated)	12%[9.04 µM]	u	x	x	x	x
SMILES	DT40 TDP1 CPT	TDP1 cell noCPT	IL1B secr inh	HepG2 tox	TGFb inhibitor	TDP1 inh
CC(C)CN(C(=O)CCC1CCCCC1)c1c(N)n(CC(C)C)c(=O)[nH]c1=O	u	-19%	8	-8%	-21%	-3%
CCCCCCCCCCCCCCCC[n+]1ccc(/C=C/c2c[nH]c3ccccc23)c2ccccc21	5µM*	14µM*	x	-46%	u	x
CN(c1ccc(F)cc1)S(=O)(=O)c1ccc(Cl)c(C(=O)NCC(c2ccco2)N2CCCCC2)c1 (configuration not stated)	2.3µM*	2.3µM*	-19	-32%	u	8%
CCCCn1c(N)c(N(CCC(C)C)C(=O)CCN2C(=O)C3CC=CCC3C2=O)c(=O)[nH]c1=O (configuration not stated)	-11%	-5%	7	-9%	-10%	3%
CCc1cc2c(=O)c(-c3cnn(-c4ccccc4)c3)c(C)oc2cc1OCC(=O)Nc1cccc(C)c1	3.3µM*	5.2µM*	-1	-2%	6%	0%
Cc1nc2ccc(C(=O)N3CCN(Cc4ccccc4)CC3)cc2[nH]1	2%	2%	-1	-2%	11%	x
COc1ccc2nc(SCc3nc(N)nc(Nc4ccccc4)n3)[nH]c2c1	u	16µM*	-4	-16%	-4%	6%
CCCCCCOC(=O)/C=C/c1c(C)[nH]c(=O)[nH]c1=O	u	4.6µM*	31	9%	3%	0%
CC1CCN(c2nc3ccc(C(=O)NCc4ccc(Cl)cc4)cc3s2)CC1	u	u	x	-4%	-6%	3%
Cc1cc(NC(=O)CSc2nc3c([nH]c4ccccc43)c(=O)n2-c2cccc(Cl)c2)no1	u	u	x	1%	-6%	-3%
CCN(CC)S(=O)(=O)c1cc(NC(=O)c2ccc(Br)s2)ccc1C	u	16µM*	0	-11%	-27%	3%
